Measurements: ChEMBL document CHEMBL4513216, “Probing the Open Global Health Chemical Diversity Library for Multistage-Active Starting Points for Next-Generation Antimalarials” (ACS Infect Dis, 2020)
Hit rate of the full screen: of about 69,000 compounds, about 8,600 (12%) showed an effect of 50% or more. This excerpt belongs to a sample that is enriched for strong results.

System: Plasmodium berghei
Experiment: Screen against P. berghei liver stage (PbLuc), transformed with Luciferase, at 10uM
Format: functional, HepG2
Conditions: tested at 10 uM

For `O=C(NC1CCCC1)c1cc(C2CCCNC2)n[nH]1` (centres undefined), which INHIBITION is on record?
The INHIBITION was 9.98%.

For `c1cc(-c2nnc([C@H]3CCN(C4CCCCC4)C3)o2)ccn1`, which INHIBITION is on record?
The INHIBITION was -5.77%.

How did the INHIBITION turn out when `NC(=O)c1cccc(CCNCc2cnc(-c3cccs3)s2)c1` was run?
Its INHIBITION is 74%.

With `Cc1ccc(CNC(=O)c2nc3c(o2)CN(C(=O)c2cccnc2)C3)o1` as the compound, how does the INHIBITION read?
Its INHIBITION is -21.1%.

How did the INHIBITION turn out when `COCCC(=O)N1CCC2(CC1)CC(c1ccccc1)CN(C1CC1)C2` (centres undefined) was run?
The INHIBITION was 14%.

Which INHIBITION does the source give for `O=c1[nH]c(NCCO)nc2c1C1(CCCCC1)Cc1ccccc1-2` here?
The INHIBITION was 66.5%.

`Cc1cnc(C(=O)N2CC[C@@H]3CN(c4ncccn4)CCO[C@@H]3C2)cn1` was tested. Which INHIBITION did it give?
The INHIBITION was 56.7%.

For `Cc1ncc(-c2ccnc(N3CCN(C)CC3)n2)c(-c2cccnc2)n1`, which INHIBITION is on record?
Its INHIBITION is 21.9%.

With `O=C(NCC1CC1)c1cc(C2CC2)nc2onc(C3CCCNC3)c12` (centres undefined) as the compound, how does the INHIBITION read?
Its INHIBITION is -3.11%.

With `O[C@@H]1CCN(CC2CCOC2)[C@H]1Cc1ccccc1` (some centres undefined) as the compound, how does the INHIBITION read?
Its INHIBITION is 46.7%.

How did the INHIBITION turn out when `Cc1ccc(C(CNC(=O)c2cc(=O)c3ccccc3[nH]2)N(C)C)cc1` (centres undefined) was run?
Its INHIBITION is -5.22%.

Which INHIBITION does the source give for `CN1CCN([C@@H]2CCN(CC3CCOC3)[C@H]2Cc2cnn(C)c2)CC1` (some centres undefined) here?
The INHIBITION was -10.5%.

With `c1cncc(-c2noc(CN3CCOC(Cn4cccn4)C3)n2)c1` (centres undefined) as the compound, how does the INHIBITION read?
Its INHIBITION is 16.1%.

`Cn1ncc2c(=O)[nH]c(CN3CCCC3c3cccc(F)c3)nc21` (centres undefined) was tested. Which INHIBITION did it give?
Its INHIBITION is -29.9%.

With `Cc1cc(CN(C)C(C(=O)O)c2ccc(C(C)(C)C)cc2)on1` (centres undefined) as the compound, how does the INHIBITION read?
The INHIBITION was 58.4%.

Which INHIBITION does the source give for `Cc1cccc(-c2noc(CN3CCCCC3Cn3cncn3)n2)c1` (centres undefined) here?
The INHIBITION was 9.14%.

With `CCN1CC2(CCC1=O)CCN(c1ccc(C(C)=O)cn1)CC2` as the compound, how does the INHIBITION read?
The INHIBITION was 5.46%.

How did the INHIBITION turn out when `Cc1n[nH]cc1CNC(C)c1cccc(N2CCCC2=O)c1` (centres undefined) was run?
Its INHIBITION is 0.643%.

Which INHIBITION does the source give for `Cn1cnc2c1CCN(Cc1csc(-c3ccccc3F)n1)C2` here?
Its INHIBITION is 70.7%.

For `c1c(CN2CCCC2)nc2n1CCN(C1CCOCC1)C2`, which INHIBITION is on record?
Its INHIBITION is 54.4%.

`Cc1ccc(C)c(OCCC(=O)N2CCCN(CC(N)=O)CC2)c1` was tested. Which INHIBITION did it give?
Its INHIBITION is -79.3%.

Which INHIBITION does the source give for `NC(=O)N1CCC2(CCN(Cc3cccc(F)c3)CC2)CC1` here?
Its INHIBITION is -13.2%.

How did the INHIBITION turn out when `Cc1n[nH]c(C)c1NC(=O)NCc1cc[nH]n1` was run?
Its INHIBITION is 36%.

Which INHIBITION does the source give for `CCOCCn1nc(C)cc1C(=O)N(C)Cc1cccc2ncccc12` here?
The INHIBITION was 36%.

Which INHIBITION does the source give for `Cc1cc2cc(C(=O)N3C[C@H](O)[C@]4(CCCO4)C3)ccc2o1` here?
The INHIBITION was 15.9%.

With `CC(C)Cn1cncc1-c1nc2c([nH]1)CCCNC2=O` as the compound, how does the INHIBITION read?
The INHIBITION was -21.8%.

With `Cc1ccc(CN(Cc2ccccn2)C(=O)C2CCCCCN2C)s1` (centres undefined) as the compound, how does the INHIBITION read?
Its INHIBITION is 27.6%.

`O=c1c2sccc2ncn1Cc1cc(C2CC2)[nH]n1` was tested. Which INHIBITION did it give?
The INHIBITION was 37.6%.

With `CCC(C(=O)NCc1csc(N2CCOCC2)n1)n1cccn1` (centres undefined) as the compound, how does the INHIBITION read?
Its INHIBITION is 57.5%.

Which INHIBITION does the source give for `COc1ccccc1OC1CCN(Cc2cccnc2)CC1` here?
Its INHIBITION is 5.91%.

With `CCN(CC)S(=O)(=O)N1C[C@@H](c2ccccc2)[C@H]2[C@H]1CCCCCN2C` as the compound, how does the INHIBITION read?
Its INHIBITION is 51.7%.

For `c1ccc(-n2cc(CNCC3CCCN3c3cccnn3)nn2)cc1` (centres undefined), which INHIBITION is on record?
The INHIBITION was 18.2%.

How did the INHIBITION turn out when `Cc1cc2nc(C(C)C)cc(N3CCC(O)CC3)n2n1` was run?
The INHIBITION was 11.3%.

For `Cc1nc2c(c(NCc3cc4ccccc4s3)n1)CCNCC2`, which INHIBITION is on record?
The INHIBITION was 46.1%.

For `CN(C)c1ccc(C(O)CNC(=O)NCCCc2ccccc2)cc1` (centres undefined), which INHIBITION is on record?
The INHIBITION was 5.91%.

With `O=C(CSc1ccc(F)cc1F)NS(=O)(=O)c1ccc2c(c1)OCCO2` as the compound, how does the INHIBITION read?
Its INHIBITION is -16.45%.

With `CNC(=O)c1ccc2c(OC)n(C)nc2c1` as the compound, how does the INHIBITION read?
The INHIBITION was 20.7%.

For `O=C(c1ccc[nH]1)N1CCc2nnc(Cn3cccn3)n2CC1`, which INHIBITION is on record?
The INHIBITION was 43.4%.

With `O[C@@H]1CC(CNCc2ccccn2)(COc2cccnc2)C[C@@H]1O` (some centres undefined) as the compound, how does the INHIBITION read?
Its INHIBITION is -36%.

Which INHIBITION does the source give for `COc1ccc(S(=O)(=O)Nc2cccnc2-n2cncn2)cc1C` here?
The INHIBITION was 1.56%.

`CN(C)C(=O)N1CCC2(CC1)CN(Cc1ccccn1)C(=O)CO2` was tested. Which INHIBITION did it give?
The INHIBITION was 30.4%.

For `CNC(=O)CS(=O)(=O)C1CCN(S(=O)(=O)c2ccccc2Br)CC1`, which INHIBITION is on record?
The INHIBITION was -26.6%.

Which INHIBITION does the source give for `CNC(=O)CN1CCOCC2(CCCN(Cc3ccc(F)cc3)C2)C1` (centres undefined) here?
The INHIBITION was 53.1%.

`Cc1cc(F)ccc1-c1cc(NCCO)nc2[nH]ccc12` was tested. Which INHIBITION did it give?
Its INHIBITION is -13.1%.

`CCCn1nc2c(cc1=O)CN(CC(=O)N(C)c1nccs1)CC2` was tested. Which INHIBITION did it give?
The INHIBITION was 9.56%.

`O=C(Cn1ccnc1)N1C[C@@H]2CC[C@H](Oc3ccc(Cl)cc3)[C@@H]2C1` was tested. Which INHIBITION did it give?
The INHIBITION was 56%.

`CCc1noc(CNc2ccc(F)cc2OCC2CC2)n1` was tested. Which INHIBITION did it give?
Its INHIBITION is -29.9%.

How did the INHIBITION turn out when `Cc1nc(C)n(CC2CN(Cc3cccc(C#N)c3)CCO2)n1` (centres undefined) was run?
Its INHIBITION is 10.5%.

For `COCCNC(=O)c1sc(Nc2ccc(Cl)cn2)nc1C`, which INHIBITION is on record?
Its INHIBITION is 67.9%.

For `O=C(C1CC1)N1CCCC(c2nc(O)cc(-c3ccncc3)n2)C1` (centres undefined), which INHIBITION is on record?
The INHIBITION was 47.2%.

For `O=C(CCN1CCOCC1)Nc1cccc(CNCc2cccs2)c1`, which INHIBITION is on record?
The INHIBITION was 49.2%.

`COc1cc(Cl)ccc1C(=O)N1CCCC(n2nc(C)nc2C)C1` (centres undefined) was tested. Which INHIBITION did it give?
Its INHIBITION is 19.4%.

How did the INHIBITION turn out when `Cn1cnc2c1C(COCc1ccccc1)N(Cc1ccccn1)CC2` (centres undefined) was run?
The INHIBITION was 18.5%.

Which INHIBITION does the source give for `CC(C)C(=O)N1CCCC(c2cc(C(F)F)n3ncnc3n2)C1` (centres undefined) here?
The INHIBITION was 39.8%.

Which INHIBITION does the source give for `Cc1ccc(C(=O)NCCC2CCN(C)CC2)cc1N(C)S(C)(=O)=O` here?
The INHIBITION was 42.1%.

With `CS(=O)(=O)c1snnc1C1CCN(Cc2ccncc2)CC1` as the compound, how does the INHIBITION read?
Its INHIBITION is 67.7%.

Which INHIBITION does the source give for `CN1C[C@@H]2C[C@H](C(=O)Nc3cccnc3)[C@H](C1)O2` here?
The INHIBITION was 41.6%.

For `CN(Cc1ccon1)C1CCN(c2cccc(-c3cscn3)c2)CC1`, which INHIBITION is on record?
The INHIBITION was 30.9%.

With `CCc1nc(-c2cncnc2C2CCCNC2)no1` (centres undefined) as the compound, how does the INHIBITION read?
The INHIBITION was 20.25%.

For `CN(C)CCN(CC1CCCO1)S(=O)(=O)NCc1ccccc1` (centres undefined), which INHIBITION is on record?
Its INHIBITION is 19.4%.

With `Cc1nc(C2CCN(C(=O)c3cc(C4CC4)[nH]n3)CC2)no1` as the compound, how does the INHIBITION read?
Its INHIBITION is 11.9%.

`Cc1ccsc1CN(C)C(=O)c1cc2c([nH]c1=O)CCCC2=O` was tested. Which INHIBITION did it give?
The INHIBITION was -1.95%.

For `Cc1nc(C)c(CNC(=O)N2CCN(c3ccc(Cl)cn3)CC2)s1`, which INHIBITION is on record?
The INHIBITION was 95.4%.

`Cc1nc(CNC(C)c2ccc(S(=O)(=O)N(C)C)cc2)no1` (centres undefined) was tested. Which INHIBITION did it give?
The INHIBITION was 45.7%.

`Cc1ccc(C(C)NCc2cn(CCC(N)=O)c3ccccc23)cc1C` (centres undefined) was tested. Which INHIBITION did it give?
Its INHIBITION is 27.7%.

`CN1CCN(C(=O)Cn2ccc3c(Cl)cccc32)CC1` was tested. Which INHIBITION did it give?
The INHIBITION was -13.6%.

How did the INHIBITION turn out when `CC(Cc1c(F)cccc1F)NC(=O)Nc1cnn(CC(N)=O)c1` (centres undefined) was run?
Its INHIBITION is 31.1%.

`CC1c2ncc(COc3cccnc3)n2CCN1C(=O)C1=CCCC1` (centres undefined) was tested. Which INHIBITION did it give?
Its INHIBITION is -7.11%.

Which INHIBITION does the source give for `Fc1ccc(C2(c3noc(CCN4CCCCO4)n3)CCOC2)cc1` (centres undefined) here?
The INHIBITION was -23.4%.
